Source: PubChem BioAssay
This is a sample that favours compounds with a hit; in the whole collection about 2.7% have one here.
ALOX12 inh: inhibitors of human 12S-lipoxygenase ALOX12; P18054; purified 12hLO, xylenol orange hydroperoxide absorbance; Potency, µM (doses to about 108 µM), hits mostly inhibitors; hit rate 1.1% among 580,000; AID 1671190
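Purified human 12hLO at 150 nM in 25 mM Hepes, 0.01% Triton X-100, pH 7.0, preincubated 15 min at room temperature with compound. Reaction started with 40 uM arachidonic acid, 30 min at room temperature. Hydroperoxide measured by Fe-xylenol orange, 573/405 nm absorbance ratio.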
A549 tox: counter-screen for Nrf2 inhibitors: cytotoxicity in A549 cells; A549 ARE-Fluc cells, CellTiter-Fluor viability, 18-24 h; Potency, µM (titrated, usually from 46 µM), actives largely listed as inhibitors; hit rate 0.16% among 390,000; AID 504648
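A549 ARE-Fluc cells in 5% FBS OPTI-MEM, 5000 cells/well, rested 2 h then exposed to compounds in concentration-response for 18-24 h at 37 °C. Viability by CellTiter-Fluor fluorescence (Ex 405/Em 525) after 30 min; luciferase luminescence (BugLite, 15 min, RT) read afterwards.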
Nrf2 activator: activates Nrf2 signaling. AREc32 ARE-luciferase reporter (MCF7-derived line), luminescence, 24 h. Potency, µM (doses to about 46.1 µM), usual class: activators. hit rate 0.31% among 410,000; further: nearly all actives have a fitted effect of over 65% in size
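Quantitative high-throughput format: AREc32 reporter cells, 1000 per well, received compound by pin transfer and were incubated 24 hr at 37 deg C, 5% CO2, before Steady-Glo luminescence detection.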
Nrf2 inh: inhibitors of Nrf2 signaling; AID 504444; hit rate 2.1% among 360,000; Potency, µM (top dose mostly 46 µM), usual class: inhibitors; A549 ARE-Fluc reporter, luciferase luminescence, 18-24 h; further: nearly all actives have a fitted effect of over 60% in size
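Two sequential reads on A549 ARE_Fluc cells exposed to compound for 18-24 h: a CellTiter-Fluor fluorescence read for viability, then a luciferase luminescence read for Nrf2/ARE activity.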
LDHA inh: inhibitors of human lactate dehydrogenase A; P00338; purified LDHA, NADH/diaphorase-resazurin fluorescence; stronger effect = lower value; activity change, % (values are at about 110 or 230 µM); AID 1347041; hit rate 0.15% among 480,000; in the data active means activity change below about -30%; inconclusive means mostly about -25% to -30%
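Human LDH5 at 2 nM final in Tris HCl pH 7.4 with 0.06 mM NADH and 0.2 mM pyruvate, reacted 5 minutes at room temperature. Remaining NADH coupled via diaphorase/resazurin; resorufin fluorescence read at 0 and 20 minutes, normalized to enzyme-free and DMSO wells.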
IDH1 R132H inh: blocks human mutant IDH1 R132H enzyme | O75874 | IDH1-R132H enzyme, NADPH consumption, diaphorase/resazurin fluorescence | Potency, µM (titrated, usually from 76.6 µM), actives largely listed as inhibitors | hit rate 0.093% among 390,000 | AID 602179; further: nearly all actives have a fitted effect of over 65% in size
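IDH1-R132H (0.5 ug/mL) preincubated 30 min with compound, then NADPH (0.016 mM) and alpha-KG (2 mM) added; 80 min at RT, pH 7.5. Remaining NADPH coupled via diaphorase/resazurin to fluorescence (540/590 nm); concentration-response curves normalized to no-enzyme control.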
Large screens that a line does not name were inactive; ! = a repeat was not active. Unless noted, the call rests on the fitted dose curve; in most records, active means well fitted curve in the direction sought with a large enough effect; inconclusive means small, poorly fitted or top-dose-only effect, or another doubt; inactive means no such curve, though single readings can be large; an effect the other way counts as inactive or inconclusive.

Cc1cccc(C)c1OCCOCCN1CCN(C)CC1	ALOX12 inh inconclusive, LDHA inh -43!
O=C(CSc1nc2cc(S(=O)(=O)N3CCOCC3)ccc2o1)NC12CC3CC(CC(C3)C1)C2	ALOX12 inh inconclusive (no result: A549 tox, Nrf2 activator, Nrf2 inh, IDH1 R132H inh)
c1cc(-c2nc(-c3ccc4c(c3)OCCCO4)cs2)cs1	ALOX12 inh inconclusive (no result: A549 tox, Nrf2 activator, Nrf2 inh, IDH1 R132H inh)
Cc1ccc(S(=O)(=O)NCc2ccccc2)cc1C(=O)N(C)Cc1ccc(F)cc1	Nrf2 inh 23µM
Cc1csc(CNC(=O)c2ccc(CNC(=O)c3cccs3)cc2)n1	ALOX12 inh inconclusive (no result: A549 tox, Nrf2 activator, Nrf2 inh, IDH1 R132H inh)
O=C(c1cc(COc2ccc3ncccc3c2)on1)N1CCC[C@H]1CO	Nrf2 inh 9.2µM
CCCCN(Cc1ccccc1)c1ccc(C(=O)O)cc1NS(=O)(=O)c1ccc(CC(C)C)cc1	ALOX12 inh 14.1µM (no result: A549 tox, Nrf2 activator, Nrf2 inh, IDH1 R132H inh)
COc1ccc(CCn2c(SCC(C)C)nc3c2c(=O)n(C)c(=O)n3C)cc1	none (no result: A549 tox, Nrf2 activator, Nrf2 inh, IDH1 R132H inh)
CC(=O)c1c(C)[nH]c(-c2csc(NC(C)C)n2)c1C	ALOX12 inh inconclusive (no result: A549 tox, Nrf2 activator, Nrf2 inh, IDH1 R132H inh)
O=C(c1cc2c(s1)-c1ccccc1S(=O)(=O)C2)N1CCN(Cc2ccccc2)CC1	Nrf2 inh 18.4µM
COCCN(Cc1cccs1)S(=O)(=O)c1ccc(C(=O)O)cc1	ALOX12 inh inconclusive (no result: A549 tox, Nrf2 activator, Nrf2 inh, IDH1 R132H inh)
O=C(Nc1ccccc1)C(Sc1cccc[n+]1[O-])c1ccccc1 (stereo not drawn)	ALOX12 inh inconclusive (no result: A549 tox, Nrf2 activator, Nrf2 inh, IDH1 R132H inh)
CCC(C(=O)N1CCC(c2n[nH]c(=O)n2Cc2ccc(OC)cc2)CC1)c1ccccc1 (stereo not drawn)	ALOX12 inh 35.5µM (no result: A549 tox, Nrf2 activator, Nrf2 inh, LDHA inh, IDH1 R132H inh)
C[N+](C)([O-])CCNc1ccc(NCC[N+](C)(C)[O-])c2c1C(=O)c1c(O)ccc(O)c1C2=O	none (no result: A549 tox, Nrf2 activator, Nrf2 inh, LDHA inh, IDH1 R132H inh)
O=C(NC(=S)Nc1ccc(Oc2ccc(Cl)cc2)cc1)c1ccccc1	ALOX12 inh 8.91µM, Nrf2 inh inconclusive
Cc1ccc(Oc2nc3c(c(=O)n(Cc4ccccc4)c(=O)n3C)n2C)cc1C	Nrf2 inh 18µM
Cn1c(SCc2ccc(F)cc2)nc2ccc(C(=O)NCc3cccc(Cl)c3)cc21	ALOX12 inh inconclusive, Nrf2 inh 21µM
CC1CC(C)CN(CCOc2cccc(Cl)c2Cl)C1 (stereo not drawn)	none
Cn1c(SCc2ccc(F)cc2)nc2ccc(C(=O)NCc3ccc(F)cc3)cc21	A549 tox inconclusive, Nrf2 inh 23µM
COCC1CCCN(C(=O)c2cc(COc3ccc4ncccc4c3)on2)C1 (stereo not drawn)	ALOX12 inh inconclusive, Nrf2 inh 8.2µM
CC(Oc1cccc(Cl)c1)C(=O)OCc1nc(N)nc(N)n1 (stereo not drawn)	ALOX12 inh inconclusive (no result: A549 tox, Nrf2 activator, Nrf2 inh, IDH1 R132H inh)
COc1cc(OC)cc(C(=O)N2CCN(C3CCCCC3)CC2)c1	ALOX12 inh inconclusive
CN(C)CCOCCOc1ccccc1-c1ccccc1	ALOX12 inh inconclusive, LDHA inh -46.9
C(Cc1noc(C2CNC2)n1)OCC1CC1	none (no result: A549 tox, Nrf2 activator, Nrf2 inh, LDHA inh, IDH1 R132H inh)
C=CCN1C(=O)C(CC(=O)Nc2ccc(OCCC)cc2)N(CCCN2CCN(Cc3ccccc3)CC2)C1=S (stereo not drawn)	ALOX12 inh inconclusive, A549 tox inconclusive, Nrf2 inh 18µM
N#CC1=C(N)SC(N)=C(C#N)C1c1cccc(Oc2ccccc2)c1	ALOX12 inh 14µM, A549 tox inconclusive, Nrf2 inh inconclusive
CCN(CC)S(=O)(=O)c1ccc(NC(=O)NCc2noc3ccc(C)cc23)cc1	A549 tox inconclusive, Nrf2 inh 18.4µM
CC1=CC(=O)C(Sc2ccc(C)cc2)=CC1=O	ALOX12 inh 1.12µM, Nrf2 activator 12.6µM (no result: A549 tox, Nrf2 inh)
